Most compounds without a hit are left out; they make up all but 12% or so of the library.
Pf growth 48h – P. falciparum growth inhibition at 48 hours (one generation). P. falciparum luciferase growth in erythrocytes, 48 h. Potency, µM (highest dose often 28.7 µM), inactives show top-dose activity change, negative = inhibition, actives largely listed as inhibitors. 310,000 compounds, 5.9% hits; also: % is scaled to controls: 0 for no effect and ±100 for the full control effect
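Parasite viability was followed by luminescence of a genomically integrated firefly luciferase. Cultures held 0.1% parasitemia at 2% hematocrit (final), incubated under 5% CO2 at 37 C.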
SARS PLpro yeast – inhibitors of SARS-CoV papain-like protease in yeast; 330,000 compounds, 0.19% hits; AID 485353; Potency, µM (highest dose often 32.9 µM), without a hit: at the top dose activity, positive = growth rescue, most hits filed as activators; S. cerevisiae expressing SARS-CoV PLpro, growth rescue; calls by dose curve; also: 0% is about no effect; nearly all actives have a fitted effect of over 55% in size
Sm TGR inh – S. mansoni TGR enzyme inhibition. purified TGR, DTNB reduction, TNB absorbance 405 nm. 360,000 compounds, 3% hits. Potency, µM (titrated, usually from 114 µM), for the others: at the highest dose activity change, negative = inhibition, most hits filed as inhibitors; also: % is scaled to controls: 0 for no effect and ±100 for the full control effect; nearly all actives have a fitted effect of over 60% in size
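First, TGR (20 nM dispensed) and NADPH were mixed with compound. Second, a 15 min room-temperature incubation followed. Third, further NADPH and then DTNB were added to start the reaction. Finally, TNB absorbance was monitored kinetically.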
Pf growth 96h – P. falciparum growth inhibition at 96 hours; P. falciparum luciferase reporter growth, 96 h; Potency, µM (top dose mostly 28.7 µM), without a hit: at the top dose activity change, negative = inhibition, actives largely listed as inhibitors; 320,000 compounds, 6.9% hits; also: % is scaled to controls: 0 for no effect and ±100 for the full control effect
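Readout is luminescence from an integrated firefly luciferase in P. falciparum. Red cells, 2% hematocrit and 0.05% parasitemia final, were cultured with compound through two parasite generations (96 hours) at 37 C, 5% CO2.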
Starred values were filed as active, the others as inactive; i = inactive; ? = inconclusive; . = no result shown; [ ] = remark or other dose. Unless noted, calls follow the shape of the dose curve; as a rule, active = well fitted curve in the direction sought with a large enough effect; inconclusive = small, poorly fitted or top-dose-only effect, or another doubt; inactive = no such curve, though single readings can be large; an effect the other way counts as inactive or inconclusive. Potency is read from the fitted curve at half-maximal effect.

SMILES | Pf growth 48h | SARS PLpro yeast | Sm TGR inh | Pf growth 96h
NS(=O)(=O)c1ccc(NC(=O)CN2C(=O)COc3ccc(Cl)cc32)cc1 | . | . | -10.1% | .
CC(C)C[C@H](NC(=O)c1nc[nH]c1C(=O)N[C@@H](CC(C)C)C(=O)OC(C)(C)C)C(=O)OCc1ccccc1 | ? | 4.8% | -26.4% | ?
COCCCn1c(-c2ccc(OC)cc2)nc2nc3ccccc3nc21 | 16.2% | 5.6% | 25.1% | .
O=C(NC1(C(F)(F)F)NC(=O)N(Cc2cccnc2)C1=O)c1cccs1 (stereo not drawn) | -9.6% | 2.7% | 0.5% | .
COc1ccc(S(=O)(=O)N2CCOCC2)cc1NC(=O)c1ccc(Cl)cc1 | -12.0% | . | 0.7% | 8.28µM*
CC(C1CC2CCC1C2)N1CC(O)=C(c2nc3ccccc3[nH]2)C1=N (stereo not drawn) | ? | 0.9% | 0.0% | 3.29µM*
CCN(C(=O)CSc1nc(-c2ccc(C(C)C)cc2)no1)c1cccc(C)c1 | . | . | -10.9% | .
CCN1C(=O)[C@H]2[C@@H](c3ccc(SC4CCCCC4)cc3)N[C@@](CC(C)C)(C(=O)OC)[C@H]2C1=O | 11.7µM* | 10.0% | -6.8% | 2.94µM*
CC(C)c1nn2c(=O)cc(COC(=O)C3CCCCC3)nc2s1 | . | . | 3.2% | .
Cn1cnnc1SCc1ccc(-c2ccc(Br)cc2)o1 | 42.6% | -0.4% | 25.1µM* | 25.6%
CCCc1cc(=O)[nH]c(SCc2nc(-c3ccc(OC)cc3)no2)n1 | . | . | -0.3% | .
CC(C)Cn1nc(NC(=O)c2cccc(Cl)c2)c2cc3ccccc3nc21 | . | . | 9.7% | .
O=C(CCCCCN1C(=O)c2ccccc2C1=O)NCc1ccco1 | . | 0.3% | 2.3%[11.4 µM] | 1.04µM*
O=C1Nc2ccccc2CCC1Sc1nnc(-c2ccc(Cl)cc2)s1 (stereo not drawn) | 13.1µM* | 0.0% | -2.3% | ?
CCCCCc1ccc(C)cc1O | 4.0% | . | . | 4.4%
Cc1cc(C)nc(SC2CC(=O)N(c3ccc(C)c(C)c3)C2=O)n1 (stereo not drawn) | 7.3% | 6.4% | -17.5% | ?
O=C1CC(N2CCN(c3ccccc3)CC2)C(=O)N1c1cccc(Cl)c1 (stereo not drawn) | -0.1% | -31.1% | ? | -5.1%
CC(C)Cn1[nH]c2c3c(ccc2c1=O)C(=O)c1ccccc1C3=O | 10.4µM* | -9.9% | 6.0% | ?
Cc1cc(C)cc(NC(=O)C(=O)NCC(c2cccnc2)N2CCOCC2)c1 (stereo not drawn) | . | . | -11.7% | .
COc1ccc(-c2c(C)nn3c(C)cc(C)nc23)cc1 | -0.1% | -0.2% | 3.2% | 50.3%
CCN1CCN(Cc2ccc(NC(=O)c3ccc(C)c(NC(=O)c4c[nH]c5cc(C(F)(F)F)ccc5c4=O)c3)cc2C(F)(F)F)CC1 | 0.586µM* | -5.6% | 0.6% | 0.522µM*
CCc1nc2nc(C)cc(Nc3cc(Cl)ccc3C)n2n1 | . | . | 2.8% | .
CC(=O)Nc1ccc(NC2=C(Cl)C(=O)c3ccccc3C2=O)cc1 | 0.0% | 0.9% | 0.891µM* | 18.1%
CCc1cccc(NC(=O)c2coc(=O)c3ccccc23)c1 | . | . | -9.0% | .
O=S(=O)(Nc1ccc(-n2cnnn2)cc1)c1cccc(Cl)c1 | ? | -12.5% | 6.9% | -0.5%
SMILES | Pf growth 48h | SARS PLpro yeast | Sm TGR inh | Pf growth 96h
CCCn1c(NC(=O)c2ccc(Br)cc2)nc2ccccc21 | . | -2.5% | -18.7% | 2.94µM*
Cc1[nH]c2ccccc2c1C(c1ccncc1)N1CCN(c2ccccn2)CC1 (stereo not drawn) | -6.0% | 0.9% | 1µM* | -1.8%
O=C(COc1ccc(Br)cc1)Nc1ccccc1C(=O)NC1CC1 | ? | 1.9% | -0.6% | -9.5%
COc1ccccc1NC(=O)c1ccc(NC(=O)CN2CCCC2)cc1 | 1.0% | -2.9% | 0.8% | 10.8%
Cc1ccccc1CSCC(=O)NC(=O)NCc1ccco1 | 49.3% | -4.2% | ? | 6.57µM*
COc1cc(OC)c(C2N(c3cc(C)on3)C(=O)C3CCCN32)cc1OC (stereo not drawn) | 2.9% | -3.8% | 8.5% | 4.65µM*
CCOC(=O)N1CCN(c2nc3ccccc3nc2C(C#N)C(=O)NCCc2ccccc2)CC1 (stereo not drawn) | 7.38µM* | 0.9% | 33.1% | ?
COc1ccc(CCNc2oc(COc3ccccc3F)nc2C#N)cc1 | -3.0% | -22.3% | -16.5% | ?
CCNC(=O)c1c(NC(=O)c2nc(S(=O)(=O)CC)ncc2Cl)sc2c1CCCC2 | . | . | -6.7% | .
Cc1ccc(SCCSc2nc(C)cc(=O)[nH]2)cc1 | -1.6% | -1.5% | -7.9% | -13.7%
CCCC12C(=O)C(C)(C(c3ccccc3)=C1c1ccccc1)C1C(=O)N(c3ccc(C)cc3)C(=O)C12 (stereo not drawn) | 2.62µM* | 8.7% | 33.5% | 3.29µM*
COc1ccc(C[C@@H]2CN3C(=NC[C@@H]3C)N2C[C@H](C)NC(=O)c2ccc(C)c(Br)c2)cc1 | 8.28µM* | -0.9% | 22.4µM* | 2.62µM*
Cn1c(CC(=O)c2ccc(Br)cc2)[n+](C)c2ccccc21 | 13.1µM* | 0.7% | -7.7% | 0.738µM*
CCC(=O)NC(c1ccco1)c1cc(Cl)c2cccnc2c1O (stereo not drawn) | ? | -6.1% | -0.1%[57.1 µM] | 12.5%
COc1ccc(OCC(=O)NC2CC(=O)N(c3cccc(OC)c3)C2)cc1 (stereo not drawn) | . | . | 56.4% | .
CC(C)C/C(O)=C/c1nc2cc(Cl)ccc2oc1=O | ? | -36.9% | -28.6% | ?
COc1ccccc1N1CCN(C(=O)c2cc(S(=O)(=O)N3CCCCC3)ccc2C)CC1 | . | 0.8% | . | .
CCN1/C(=C2\SC(=S)N(Cc3ccccc3)C2=O)Sc2ccccc21 | -3.5% | -17.5% | 0.1% | 48.6%
COc1ccc(N2C(=O)CC(N3CCC(O)(c4ccc(Cl)cc4)CC3)C2=O)cc1 (stereo not drawn) | 13.7% | -22.8% | 50.1µM* | .
COc1ccc(S(=O)(=O)CC2(O)CCN(C(=O)CC(C)C)CC2)cc1 | 9.28µM* | 0.8% | -7.3% | 8.1%
CCC(C(=O)OCC(=O)N(CCOC)c1c(N)n(Cc2ccccc2)c(=O)[nH]c1=O)c1ccccc1 (stereo not drawn) | -5.9% | 1.4% | -1.8% | ?
COc1ccc(CCCNC(=O)C2CCC(=O)N(CC3CCCCC3)C2)cc1 (stereo not drawn) | ? | 1.8% | -2.2% | -4.2%
CN(CC(=O)NC(=O)NC1CCCCC1)CC(=O)Nc1ccc(Cl)cc1 | ? | -8.5% | -4.5% | 4.15µM*
O=C(NCCc1ccc(Cl)cc1)c1ccc(CSCc2ccccc2Cl)o1 | . | . | -21.0% | .
CC1C(=O)C(C)C(c2ccccc2F)NC1c1ccccc1F (stereo not drawn) | 14.4% | -3.0% | 2.8% | ?
CC1=C(C(=O)Nc2ccc(Cl)cc2)C(c2ccncc2)C(C#N)=C(SCC(N)=O)N1 (stereo not drawn) | . | 6.0% | -25.7% | ?
COCc1cc(=O)[nH]c(SCCS(=O)(=O)c2ccc(Cl)cc2Cl)n1 | 3.5% | -0.3% | 0.316µM* | 1.2%
Cc1ccc2cc(CCNC(=O)c3cccc([N+](=O)[O-])c3)c(=O)[nH]c2c1C | -0.6% | 1.2% | -16.6% | ?
CS(=O)(=O)N(CC(=O)Nc1ccc(CC#N)cc1)c1ccc(C23CC4CC(CC(C4)C2)C3)cc1 | 10.4µM* | -7.4% | -2.9% | ?

High-throughput results: PubChem, National Center for Advancing Translational Sciences (NCATS)
